The text below walks through data of PubChem BioAssay AID434926 (Sanford-Burnham Center for Chemical Genomics, 2010).

The other results are listed elsewhere or left out. Active and inactive are the calls of the source.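 How the source made its calls: active means at least twofold enzyme activation in any of six single-dose repeats, which the averaged readout prints as negative percent; inactive means the rest.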

Chain of Intestinal-type alkaline phosphatase (Homo sapiens) (P09923 whole entry, looked up): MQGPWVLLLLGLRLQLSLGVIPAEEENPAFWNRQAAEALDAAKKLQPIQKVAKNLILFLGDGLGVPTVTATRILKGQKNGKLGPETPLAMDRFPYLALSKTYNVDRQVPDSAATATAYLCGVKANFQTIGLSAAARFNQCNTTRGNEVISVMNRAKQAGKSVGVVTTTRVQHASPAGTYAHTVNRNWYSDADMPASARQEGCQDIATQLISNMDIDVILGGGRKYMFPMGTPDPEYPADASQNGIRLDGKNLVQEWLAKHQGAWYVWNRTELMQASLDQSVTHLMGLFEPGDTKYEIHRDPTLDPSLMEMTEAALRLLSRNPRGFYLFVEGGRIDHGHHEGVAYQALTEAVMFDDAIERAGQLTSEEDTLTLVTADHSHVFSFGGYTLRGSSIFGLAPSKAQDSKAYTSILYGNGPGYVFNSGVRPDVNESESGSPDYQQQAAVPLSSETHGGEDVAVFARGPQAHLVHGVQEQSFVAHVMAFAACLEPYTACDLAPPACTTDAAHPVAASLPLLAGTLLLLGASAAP

The assay addresses Intestinal-type alkaline phosphatase (Homo sapiens) (UniProt P09923). In words: human IAP activators, confirmation, biochemical, luminescence, single concentration, uHTS hits (AID 434926). Particulars: purified IAP, CDP-Star luminescence, 30 min; at 8.3 µM; stronger effect = lower value.
Turning to `OCCCN1c2ccccc2Nc2nnc(-c3ccccc3)cc21`, the activation (%Activity, negative = activation) is -25.8% (inactive).

Take `Cc1cc(C(=O)NC2CC(C)(C)Cc3c2cnn3-c2ccccc2)n[nH]1` (centres undefined): the activation (%Activity, negative = activation) was 62.1% (inactive).

Turning to `COc1cccc(/C=N/NC(=O)c2[nH]nc3c2CCc2ccccc2-3)c1O`, the activation (%Activity, negative = activation) was 13.9% (inactive).

For `Cc1cc(C)cc(NC(=O)NC2CCN(CC(=O)Nc3cccc(Cl)c3C)CC2)c1`, the activation (%Activity, negative = activation) is 1.71% (inactive).

For `CCOC(=O)c1cn[nH]c1NC(=S)Nc1ccccc1`, the activation (%Activity, negative = activation) was -69.2% (inactive).

Take `CCOc1ccc(NC(=O)CSc2nncn2C)cc1`: the activation (%Activity, negative = activation) is -83.5% (active).

Regarding `Cc1c(C=O)c2ccccn2c1C(=O)c1ccncc1`, the activation (%Activity, negative = activation) was 5.63% (inactive).

Turning to `COCCSc1nnc(NC(=O)CCS(=O)(=O)Cc2ccccc2)s1`, the activation (%Activity, negative = activation) was -46.9% (inactive).

Take `Cc1c(NC(=O)CN(C)CC(=O)Nc2ccc(F)c(F)c2F)c(=O)n(-c2ccccc2)n1C`: the activation (%Activity, negative = activation) is -0.594% (inactive).

On to `Cc1ccc2c(c1)nnc1nnc(SCC(=O)O)n12`, for which the activation (%Activity, negative = activation) is 33.9% (inactive).

For `Cn1c(=O)c2c(nc(N/N=C/c3cccs3)n2Cc2ccc(Br)cc2)n(C)c1=O`, the activation (%Activity, negative = activation) is -8.19% (inactive).

For the compound `CC(C)Oc1ccc(CCC(=O)NNC(=S)NCc2ccccc2)cc1`, the activation (%Activity, negative = activation) is 46.5% (inactive).

With `O=C(NNC(=S)Nc1ccccc1)c1cccc(S(=O)(=O)N2CCOCC2)c1`, the activation (%Activity, negative = activation) was -70.7% (inactive).

Take `COc1ccc2c(c1OC)C(=O)N(c1ncn[nH]1)C2`: the activation (%Activity, negative = activation) was 12.6% (inactive).

As for `COc1ccc(CN2CCC(n3nccc3NC(=O)CCCc3ccccc3)CC2)cc1C`, the activation (%Activity, negative = activation) is -127% (active).

Regarding `O=c1c(/C=N/O)coc2ccc(Cl)cc12`, the activation (%Activity, negative = activation) was -11.6% (inactive).

For the compound `C[C@H](NC(=O)c1[nH]cnc1C(=O)Nc1nccs1)c1ccccc1`, the activation (%Activity, negative = activation) was -3.71% (inactive).

For the compound `O=C(NCCN1CCOCC1)[C@H](Cc1ccccc1)N1C(=O)c2ccccc2C1=O`, the activation (%Activity, negative = activation) was -5.42% (inactive).

For `CCN1/C(=C\c2ccc3ccccc3[n+]2CC)Sc2cc(C)ccc21`, the activation (%Activity, negative = activation) was 32.7% (inactive).

Take `O=C(Nc1ccon1)c1nc[nH]c1C(=O)NCc1ccccc1`: the activation (%Activity, negative = activation) is 88.5% (inactive).

As for `COc1ccc(C2=Nc3cc(C)ccc3OC2)cc1`, the activation (%Activity, negative = activation) is 58.3% (inactive).

As for `CC(=NCc1ccc2c(c1)OCO2)C1=C(O)c2ccccc2C1=O`, the activation (%Activity, negative = activation) is -2.92% (inactive).

`CC(C)(C)OC(=O)NCCCCCNC(=O)c1[nH]cnc1C(=O)Nc1nccs1`: the activation (%Activity, negative = activation) is -6.96% (inactive).

In the case of `O=C(Nc1ccc(Cl)cc1)c1ccsn1`, the activation (%Activity, negative = activation) is -68.3% (inactive).
